Screening data as filed in PubChem.
Six1-Eya2 inh – inhibitors of human Six1/Eya2 interaction. Q15475+O00167. AlphaScreen GST-Six1/His-Eya2 binding, biochemical; hits give low values. activity change, % (no concentration beside the values). hit rate 0.56% among 360,000; in the data active = activity change below about -65%; inconclusive = mostly about -30% to -63%
Target sequence (O00167 whole entry, looked up): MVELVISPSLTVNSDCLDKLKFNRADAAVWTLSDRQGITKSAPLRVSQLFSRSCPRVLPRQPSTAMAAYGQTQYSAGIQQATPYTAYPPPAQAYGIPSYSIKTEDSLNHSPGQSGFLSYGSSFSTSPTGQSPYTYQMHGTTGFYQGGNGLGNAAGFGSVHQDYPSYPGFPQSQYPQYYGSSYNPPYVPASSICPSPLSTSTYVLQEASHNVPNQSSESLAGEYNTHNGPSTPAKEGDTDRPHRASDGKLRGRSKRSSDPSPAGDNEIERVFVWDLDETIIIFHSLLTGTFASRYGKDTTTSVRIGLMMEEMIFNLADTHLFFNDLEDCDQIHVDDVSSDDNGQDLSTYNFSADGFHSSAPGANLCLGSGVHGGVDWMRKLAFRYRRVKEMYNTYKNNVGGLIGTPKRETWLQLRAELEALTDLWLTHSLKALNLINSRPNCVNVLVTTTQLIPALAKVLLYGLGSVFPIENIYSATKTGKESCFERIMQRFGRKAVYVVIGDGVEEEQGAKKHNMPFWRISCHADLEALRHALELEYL
Target sequence (Q15475 whole entry, looked up): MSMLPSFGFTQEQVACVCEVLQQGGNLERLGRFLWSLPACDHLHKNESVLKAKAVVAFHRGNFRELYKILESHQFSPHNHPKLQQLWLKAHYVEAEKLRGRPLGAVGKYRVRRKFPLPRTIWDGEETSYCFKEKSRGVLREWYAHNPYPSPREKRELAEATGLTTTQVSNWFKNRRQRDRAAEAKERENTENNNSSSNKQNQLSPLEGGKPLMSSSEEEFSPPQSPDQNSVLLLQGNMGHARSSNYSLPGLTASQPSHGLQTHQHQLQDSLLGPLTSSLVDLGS
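AlphaScreen with GST-Six1 and His-Eya2 (5X mix: 250 nM and 500 nM), glutathione donor and nickel acceptor beads; buffer 50 mM Tris pH 8.0, 300 mM NaCl, 1 mM TCEP; 1 h at 37 C in the dark.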
RORgamma inh – blocks mouse ROR gamma transcriptional activity | AID 2551 | Potency, µM (doses to about 53.6 µM), actives largely listed as inhibitors | hit rate 5.4% among 310,000 | P51450 | Drosophila S2 Gal4-RORgamma UAS-luciferase reporter, 20 h; note: nearly all actives have a fitted effect of over 60% in size
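Stable Schneider cell line, Gal4 DNA-binding domain fused to ROR gamma, UAS-luciferase. Cmpd 1 hr RT → CuSO4 700 uM final → 20 hr RT → luciferase reagent 10 min → luminescence.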
CtBP-E1A blk – blocks the CtBP interaction with E1A; AlphaScreen GST-E1A/His-CtBP binding, 1536-well; hits give low values; activity change, % (concentration not given with the values); hit rate 0.49% among 340,000; in the data active = activity change below about -65%; inconclusive = mostly about -30% to -63%
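Protein mix (5X: 125 nM each GST-E1A, His-CtBP) was incubated with pinned compound 2 h at 37 deg C in dark, in 50 mM Tris pH 8.0 buffer with 300 mM NaCl. Glutathione donor and nickel acceptor beads followed; AlphaScreen signal read after 1 h.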
PKM2 activator – PKM2 (human) enzyme activation | AID 1631 | Potency, µM (top dose mostly 57.5 µM), hits mostly activators | P14618 | purified PKM2, Kinase-Glo ATP luminescence, activation; response scale: 0% is enzyme alone, no compound | hit rate 0.34% among 260,000; note: nearly all actives have a fitted effect of over 55% in size
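Kinase-Glo luminescence reports ATP generated from ADP (0.1 mM) and PEP (0.5 mM) by purified hPK-M2 after 1 h at room temperature, pH 7.2 imidazole buffer; intermediate enzyme activity allows detecting inhibitors and activators.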
Gal4-VP16 FLuc – inhibits Gal4-VP16 luciferase reporter, ROR gamma counter-screen | hit rate 3.5% among 310,000 | Drosophila S2 Gal4-VP16 UAS-luciferase, luminescence, 20 h | Potency, µM (titrated, usually from 53.6 µM), usual class: inhibitors;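 note: Gal4-VP16 expression switched on by copper sulfate through the metallothionein promoter; nearly all actives have a fitted effect of over 50% in size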
Of the large screens only hits and unclear results are named; the others gave an inactive call. Most compounds without a hit are left out; they make up all but 5.6% or so of the library. Unless noted, calls come from the whole dose curve; as a rule, active = well fitted curve in the direction sought with a large enough effect; inconclusive = small, poorly fitted or top-dose-only effect, or another doubt; inactive = no such curve, though single readings can be large; an effect the other way counts as inactive or inconclusive.

Cc1ccc(NC(=S)NCc2ccc(F)cc2)c(C)c1	RORgamma inh 5.6µM, Gal4-VP16 FLuc 5.6µM
COc1ccc(C(=O)N/N=C(/C)c2ccc(N3CCCCC3)cc2)cc1	none
COc1cccc(C(=O)NC(=S)Nc2ccc3oc(=O)ccc3c2)c1	RORgamma inh inconclusive, Gal4-VP16 FLuc inconclusive
O=C1c2oc3ccc(F)cc3c(=O)c2C(c2ccc(F)cc2)N1CCCN1CCOCC1 (stereo not drawn)	none (no result: RORgamma inh, PKM2 activator, Gal4-VP16 FLuc)
CN(C)S(=O)(=O)c1ccc(SCC(=O)Nc2cccc(S(=O)(=O)N3CCCC3)c2)nc1	none (no result: RORgamma inh, CtBP-E1A blk, PKM2 activator, Gal4-VP16 FLuc)
Cc1cc(C)nc(NC(=O)/C=C/c2ccccc2Cl)n1	RORgamma inh inconclusive
CCOc1ccc(Cc2n[nH]c(=S)n2Cc2ccccc2)cc1	RORgamma inh 4.5µM (no result: CtBP-E1A blk)
CCCn1c(COc2ccccc2)nc2ccccc21	RORgamma inh 13µM
C/C(=N\NC(N)=O)c1cc(Cl)cc(Cl)c1O	RORgamma inh 0.89µM, Gal4-VP16 FLuc 10µM
Nc1ccc(C(=O)N2CCN(S(=O)(=O)c3ccc(Br)cc3)CC2)cc1[N+](=O)[O-]	none (no result: RORgamma inh, PKM2 activator, Gal4-VP16 FLuc)
Cc1ccccc1CS(=O)(=O)c1ncc(Cl)c(C(=O)Nc2ccc(F)cc2)n1	RORgamma inh inconclusive, Gal4-VP16 FLuc inconclusive (no result: CtBP-E1A blk, PKM2 activator)
CN1C(C)(C)CC(O)(C(=O)O)CC1(C)C	none (no result: RORgamma inh, PKM2 activator, Gal4-VP16 FLuc)
CN(C)C(=S)Oc1ccccc1C1(C)OCCO1	none (no result: RORgamma inh, PKM2 activator, Gal4-VP16 FLuc)
CC1(C(=O)Nc2ccccc2F)CCN1C(=O)Cc1ccc(-c2ccccc2)cc1 (stereo not drawn)	none (no result: RORgamma inh, PKM2 activator, Gal4-VP16 FLuc)
CCc1ccccc1N1C(=O)CC(Sc2nccc(C)n2)C1=O (stereo not drawn)	RORgamma inh inconclusive, Gal4-VP16 FLuc inconclusive (no result: CtBP-E1A blk)
Cc1ccc(CC2S/C(=N/N=C/c3ccco3)NC2=O)cc1 (stereo not drawn)	RORgamma inh 1.41µM, Gal4-VP16 FLuc 11.2µM
S=C(NCc1ccc(Cl)cc1)NN1CCOCC1	RORgamma inh 10µM, Gal4-VP16 FLuc inconclusive
O=C(NCCCN1CCCC1=O)Nc1ccccc1F	none
CC(C)CNC(=S)NC(=O)c1ccccc1Cl	RORgamma inh 5µM, Gal4-VP16 FLuc 11µM
CCCN(Cc1ccccc1)C(=S)Nc1ccc(C(C)=O)cc1	RORgamma inh 4.47µM, Gal4-VP16 FLuc 10µM
Cc1cccc(NC(=O)CN(c2ccc(F)cc2)S(C)(=O)=O)c1	RORgamma inh 5.6µM, Gal4-VP16 FLuc 5µM (no result: CtBP-E1A blk)
Nc1ccccc1C(=O)NNc1ncc(C(F)(F)F)cc1Cl	Six1-Eya2 inh inconclusive, RORgamma inh 0.794µM, CtBP-E1A blk inconclusive, Gal4-VP16 FLuc 1µM
CC(=S)/C=C1\Sc2ccccc2N1C	RORgamma inh 5µM, Gal4-VP16 FLuc 10µM
COC(=O)C1=C(C)N(Cc2ccccc2)C(=S)N[C@H]1c1ccccc1	RORgamma inh 3.2µM, PKM2 activator inconclusive, Gal4-VP16 FLuc 16µM
CCN(CC)CCN1C(=O)C(=O)/C(=C(/O)c2ccc(OC(C)C)cc2)C1c1cccs1 (stereo not drawn)	none
CC(/C=C/c1ccc(N(C)C)cc1)=N\N=C1\NC(=O)CC(C(=O)Nc2ccccc2)S1 (stereo not drawn)	Six1-Eya2 inh inconclusive, RORgamma inh 2.2µM, Gal4-VP16 FLuc 3.5µM
CCOC(=O)C/C(C)=N/NC(=O)C1CC1(c1ccccc1)c1ccccc1 (stereo not drawn)	RORgamma inh 10µM, Gal4-VP16 FLuc inconclusive
O=C(COc1ccccc1Cl)NC(=S)Nc1ccccc1N1CCCC1	Six1-Eya2 inh inconclusive, RORgamma inh 5.62µM, Gal4-VP16 FLuc 7.94µM
Cc1ccc(S(=O)(=O)Nc2nc3ccccc3nc2NCC2CCCO2)cc1C (stereo not drawn)	none
Cc1cccc(C)c1NC(=O)C(C1CC1)n1c(-c2ccc(C(F)(F)F)cc2)nc2ccccc21 (stereo not drawn)	none (no result: RORgamma inh, PKM2 activator, Gal4-VP16 FLuc)
c1ccc(Cc2nc3ccccc3n2Cc2ccccc2)cc1	RORgamma inh inconclusive, Gal4-VP16 FLuc 18µM
Cn1c(COc2ccccc2Br)nc2ccccc21	RORgamma inh 13µM, Gal4-VP16 FLuc inconclusive (no result: CtBP-E1A blk)
Nn1cnnc1SC1CCCCC1NS(=O)(=O)c1ccccc1 (stereo not drawn)	Gal4-VP16 FLuc 8.9µM
Cc1ccc(C(=O)N2CCN(c3ncnc4c(-c5ccccc5)nsc34)CC2)cc1	none (no result: Six1-Eya2 inh, CtBP-E1A blk)
Cc1nc(NC(=O)c2ccccc2)sc1-c1csc(NCc2ccco2)n1	RORgamma inh 20µM, Gal4-VP16 FLuc inconclusive
COc1ccc(Nc2nc(N3CCN(S(=O)(=O)N(C)C)CC3)nc3ccccc23)cc1	RORgamma inh inconclusive
COc1cc(NC(=S)NCCC(c2ccccc2)c2ccccc2)cc(OC)c1	RORgamma inh 4.5µM, Gal4-VP16 FLuc 8.9µM
O=C(NC(=S)NCc1ccccc1)c1cccc([N+](=O)[O-])c1	RORgamma inh 6.31µM, Gal4-VP16 FLuc 5.62µM (no result: CtBP-E1A blk)
CNC(=S)NCCC(c1ccccc1)c1ccccc1	RORgamma inh 7.1µM, Gal4-VP16 FLuc inconclusive
O=C(N/N=C/c1ccccc1O)C1CC(=O)N(c2ccc(F)cc2)C1 (stereo not drawn)	Six1-Eya2 inh -70, RORgamma inh 2.8µM, CtBP-E1A blk inconclusive, Gal4-VP16 FLuc 6.3µM (no result: PKM2 activator)
CCCn1c(SCC(=O)Nc2ccc(S(=O)(=O)N(C)C)cc2)n[nH]c1=O	none
Cn1nnc(NC(=O)c2ccco2)n1	none
Clc1cccc(/C(Cc2nc3ccccc3[nH]2)=N\Nc2ccccc2)c1	RORgamma inh 35µM, Gal4-VP16 FLuc inconclusive
CCCNC(=S)NCc1ccc(Cl)cc1	RORgamma inh 10µM
O=C(NCc1cccc2ccccc12)c1cccs1	none (no result: RORgamma inh, PKM2 activator, Gal4-VP16 FLuc)
CCOC(=O)CNC(=O)Nc1nnc(-c2ccc(OCC)cc2)o1	RORgamma inh 3.16µM, CtBP-E1A blk inconclusive, Gal4-VP16 FLuc 5.62µM
Cc1ccc(NC(=O)NC2CCCCC2)c(C)c1	none
Cc1ccc(C(=O)Nc2ccccc2C(=O)Nc2ccccn2)cc1Cl	RORgamma inh inconclusive, Gal4-VP16 FLuc 16µM
Cc1c(N/N=C(\C#N)C(=O)c2ccccc2)c(=O)n(-c2ccccc2)n1C	Six1-Eya2 inh -86.3, RORgamma inh 15.8µM, CtBP-E1A blk inconclusive, Gal4-VP16 FLuc inconclusive
COc1ccc(CCNc2ncnc3c2[nH]c2cc(OC)c(OC)cc23)cc1OC	Six1-Eya2 inh inconclusive, RORgamma inh inconclusive, Gal4-VP16 FLuc inconclusive
